Biological target: T1, CLTC 1-363 Clathrin_propel+Clathrin-link (domain begin residue: 1, domain end residue: 363), Q00610
T1 chain: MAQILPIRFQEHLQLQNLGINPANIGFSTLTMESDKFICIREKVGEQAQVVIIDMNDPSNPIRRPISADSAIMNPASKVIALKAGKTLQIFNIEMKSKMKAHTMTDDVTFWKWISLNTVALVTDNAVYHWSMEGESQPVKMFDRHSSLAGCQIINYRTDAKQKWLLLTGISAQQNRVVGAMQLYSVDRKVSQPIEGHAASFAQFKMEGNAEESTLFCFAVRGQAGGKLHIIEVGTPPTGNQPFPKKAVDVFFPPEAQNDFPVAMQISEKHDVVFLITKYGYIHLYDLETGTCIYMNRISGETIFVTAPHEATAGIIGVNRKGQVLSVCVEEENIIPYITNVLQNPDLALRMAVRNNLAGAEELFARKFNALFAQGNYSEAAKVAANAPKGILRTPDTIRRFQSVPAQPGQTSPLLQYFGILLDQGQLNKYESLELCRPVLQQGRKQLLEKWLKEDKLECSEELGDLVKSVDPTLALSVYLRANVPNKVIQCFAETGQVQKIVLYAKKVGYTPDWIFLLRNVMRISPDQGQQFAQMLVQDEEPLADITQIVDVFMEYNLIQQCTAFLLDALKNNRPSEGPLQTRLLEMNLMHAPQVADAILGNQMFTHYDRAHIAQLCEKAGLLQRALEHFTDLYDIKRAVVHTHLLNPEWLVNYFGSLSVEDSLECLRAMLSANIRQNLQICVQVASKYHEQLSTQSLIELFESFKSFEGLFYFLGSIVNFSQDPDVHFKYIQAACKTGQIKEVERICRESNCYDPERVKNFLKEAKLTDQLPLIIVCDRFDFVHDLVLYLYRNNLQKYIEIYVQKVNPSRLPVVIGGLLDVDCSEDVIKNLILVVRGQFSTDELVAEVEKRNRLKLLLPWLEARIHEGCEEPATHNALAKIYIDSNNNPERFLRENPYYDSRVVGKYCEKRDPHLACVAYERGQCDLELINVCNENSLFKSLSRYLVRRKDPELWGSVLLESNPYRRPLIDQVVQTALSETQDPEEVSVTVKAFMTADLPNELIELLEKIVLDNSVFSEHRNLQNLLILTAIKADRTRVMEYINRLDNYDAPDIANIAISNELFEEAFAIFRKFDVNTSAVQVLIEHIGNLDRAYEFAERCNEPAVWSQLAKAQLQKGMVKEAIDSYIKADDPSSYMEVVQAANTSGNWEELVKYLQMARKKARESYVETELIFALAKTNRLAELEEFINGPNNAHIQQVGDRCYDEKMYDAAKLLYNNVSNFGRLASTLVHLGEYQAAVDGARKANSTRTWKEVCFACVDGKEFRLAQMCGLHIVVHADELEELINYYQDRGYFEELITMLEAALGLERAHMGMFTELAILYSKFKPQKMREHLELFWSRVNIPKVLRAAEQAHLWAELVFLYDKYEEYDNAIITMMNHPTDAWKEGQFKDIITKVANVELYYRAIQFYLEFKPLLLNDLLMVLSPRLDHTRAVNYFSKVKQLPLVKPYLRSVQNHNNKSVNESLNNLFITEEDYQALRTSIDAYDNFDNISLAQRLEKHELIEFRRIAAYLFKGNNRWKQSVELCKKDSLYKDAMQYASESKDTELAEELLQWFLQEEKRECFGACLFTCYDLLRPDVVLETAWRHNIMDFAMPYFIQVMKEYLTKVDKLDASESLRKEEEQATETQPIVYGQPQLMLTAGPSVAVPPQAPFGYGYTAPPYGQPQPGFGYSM
Experiment: phage ELISA signal ratio (GST-PRM binding over GST background); higher = stronger binding of peptide-phage to the PRM
Protocol: (§1)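 Phage-displayed random hexadecapeptides (Cys-free, flanked by invariant Gly linkers, fused to the M13 P8 major coat protein) were selected over 5 rounds against GST-fused human PRM domains. Individual clones from rounds 4-5 were tested by phage ELISA, and positive clones binding the target but not GST were sequenced. Values are the ELISA signal ratio of target over background (GST); the background signal is given separately.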

Binder	phage ELISA signal ratio
DLIWWTDLTEEYGTHV	21.9
SPFVYDIVDLGFPSIM	22.5
WLDYNDWLEMDHWEYV	23.8
DWAQVLWQDAHDWPVY	23.9
MYEFLIEPEDDWWWWN	26.5
EVFDLISWDDGMWHSV	28.8
WELQWDAIWGFPDELA	30.6
YTLTIDELEHWLSAGG	31.7
DQQQWDDMDWLATWML	32.5

Biological target: T2, CTDSP2 90-271 NIF (domain begin residue: 90, domain end residue: 271), O14595
T2 chain: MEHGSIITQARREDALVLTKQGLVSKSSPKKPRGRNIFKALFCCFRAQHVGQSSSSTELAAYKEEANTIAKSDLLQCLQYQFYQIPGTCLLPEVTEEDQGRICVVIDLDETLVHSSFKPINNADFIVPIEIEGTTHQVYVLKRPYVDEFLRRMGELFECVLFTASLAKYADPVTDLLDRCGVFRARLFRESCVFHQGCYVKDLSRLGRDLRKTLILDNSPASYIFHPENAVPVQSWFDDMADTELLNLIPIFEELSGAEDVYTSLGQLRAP
Experiment: as above
Protocol: as §1

Binder	phage ELISA signal ratio
EPFMVAWESFMLTHAM	7.49
EQVSFMHEWHQRFWQT	9.81

biological target: DCTN1 26-97 CAP_GLY (domain begin residue: 26, domain end residue: 97), Q14203; experiment: as above
Sequence (Q14203 whole entry): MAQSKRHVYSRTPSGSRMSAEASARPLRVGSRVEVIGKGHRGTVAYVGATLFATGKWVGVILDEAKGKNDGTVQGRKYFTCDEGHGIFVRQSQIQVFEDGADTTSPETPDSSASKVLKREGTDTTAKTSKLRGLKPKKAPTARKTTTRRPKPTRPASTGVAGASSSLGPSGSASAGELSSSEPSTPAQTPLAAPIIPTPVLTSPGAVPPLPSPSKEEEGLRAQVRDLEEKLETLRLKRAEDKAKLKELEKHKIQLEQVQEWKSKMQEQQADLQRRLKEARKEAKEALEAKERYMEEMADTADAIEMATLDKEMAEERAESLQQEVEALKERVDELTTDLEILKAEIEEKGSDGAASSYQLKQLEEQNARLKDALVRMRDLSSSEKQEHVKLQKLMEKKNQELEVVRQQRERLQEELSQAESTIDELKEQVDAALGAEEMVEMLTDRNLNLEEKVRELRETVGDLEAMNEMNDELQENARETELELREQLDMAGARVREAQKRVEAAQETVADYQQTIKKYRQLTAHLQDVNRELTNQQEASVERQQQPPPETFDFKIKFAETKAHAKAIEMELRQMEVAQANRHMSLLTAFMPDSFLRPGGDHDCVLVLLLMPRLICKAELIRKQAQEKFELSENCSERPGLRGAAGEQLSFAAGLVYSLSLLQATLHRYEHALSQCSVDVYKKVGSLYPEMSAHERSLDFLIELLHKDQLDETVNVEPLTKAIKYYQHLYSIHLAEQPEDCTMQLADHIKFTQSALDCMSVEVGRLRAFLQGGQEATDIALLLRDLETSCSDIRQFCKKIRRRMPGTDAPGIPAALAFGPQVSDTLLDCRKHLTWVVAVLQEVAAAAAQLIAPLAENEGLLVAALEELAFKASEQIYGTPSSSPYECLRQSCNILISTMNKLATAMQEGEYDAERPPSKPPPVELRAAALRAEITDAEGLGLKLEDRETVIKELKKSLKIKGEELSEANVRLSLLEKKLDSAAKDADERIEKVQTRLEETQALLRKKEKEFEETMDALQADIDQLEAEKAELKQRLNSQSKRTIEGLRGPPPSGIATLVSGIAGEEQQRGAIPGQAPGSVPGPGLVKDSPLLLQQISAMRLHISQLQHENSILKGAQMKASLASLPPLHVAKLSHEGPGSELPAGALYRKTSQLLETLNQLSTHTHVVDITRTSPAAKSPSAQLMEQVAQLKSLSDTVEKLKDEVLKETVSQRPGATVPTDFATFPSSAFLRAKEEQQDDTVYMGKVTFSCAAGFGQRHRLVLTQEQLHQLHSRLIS
Protocol: as §1

Binder	phage ELISA signal ratio
MEWTWEQWDLGADYVK	21.2
QDEWVPWQLWSQWESI	26.4
FKEWTWSPVEWGQAES	6.09
HEFTPPWTWDWDIPHI	7.35
MSDPPTLEHWEYMSWE	12
HGMDYLNREFPWDWWT	16.6

biological target: DEPDC1B 7-110 DEP (domain begin residue: 7, domain end residue: 110), Q8WUY9; experiment: as above
Sequence (Q8WUY9 whole entry): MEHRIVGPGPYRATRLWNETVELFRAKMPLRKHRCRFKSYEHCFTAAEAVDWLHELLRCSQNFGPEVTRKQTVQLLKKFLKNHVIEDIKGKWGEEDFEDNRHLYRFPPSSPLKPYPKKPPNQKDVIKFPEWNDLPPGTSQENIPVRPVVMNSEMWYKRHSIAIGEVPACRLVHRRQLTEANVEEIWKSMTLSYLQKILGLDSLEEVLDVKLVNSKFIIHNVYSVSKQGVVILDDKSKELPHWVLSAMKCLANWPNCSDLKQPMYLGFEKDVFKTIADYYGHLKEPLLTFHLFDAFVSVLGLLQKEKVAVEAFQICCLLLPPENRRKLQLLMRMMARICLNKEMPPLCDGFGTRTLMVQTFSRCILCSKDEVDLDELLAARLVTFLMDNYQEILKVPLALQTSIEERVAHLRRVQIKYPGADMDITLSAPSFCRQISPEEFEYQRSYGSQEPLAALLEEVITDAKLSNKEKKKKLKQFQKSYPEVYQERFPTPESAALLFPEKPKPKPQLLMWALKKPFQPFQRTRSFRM
Protocol: as §1

Binder	phage ELISA signal ratio
DLPYEWSHFWDSIEHH	4.2

biological target: DEPDC6 132-222 DEP (domain begin residue: 132, domain end residue: 222); experiment: as above
Protocol: as §1

Binder	phage ELISA signal ratio
IWWEQLHQDDWQAIWA	15.1

biological target: DEPDC6 20-129 DEP (domain begin residue: 20, domain end residue: 129); experiment: as above
Protocol: as §1

Binder	phage ELISA signal ratio
THSEQWFETLMWNFHN	3.26
DDGWMMDWWHQAQLQM	6.22
MPVWWEDWYWDWKSMH	6.24
EMLAGNEFRAMMDEYY	7.5
LAGFHPWFSEMLAEYH	8.33
QFDLWMRNVMLDFWAD	11.2
EVPLWFYNIISEFHET	13.8
GETHLMFSNMMEFYKY	19.9
DFQGIMDSYRAMEINT	20.1
GDKSEWFRALLDEYLV	21.6
MESAFQQVMLAYYQEL	21.9
EQQHDKFQMMMNIYKY	23
MYTFEEMWMHWKLVEM	23.6
MQMTFLDMMEQYRLME	33.8

Biological target: T3, DOK1 151-256 IRS (domain begin residue: 151, domain end residue: 256), Q99704
T3 chain: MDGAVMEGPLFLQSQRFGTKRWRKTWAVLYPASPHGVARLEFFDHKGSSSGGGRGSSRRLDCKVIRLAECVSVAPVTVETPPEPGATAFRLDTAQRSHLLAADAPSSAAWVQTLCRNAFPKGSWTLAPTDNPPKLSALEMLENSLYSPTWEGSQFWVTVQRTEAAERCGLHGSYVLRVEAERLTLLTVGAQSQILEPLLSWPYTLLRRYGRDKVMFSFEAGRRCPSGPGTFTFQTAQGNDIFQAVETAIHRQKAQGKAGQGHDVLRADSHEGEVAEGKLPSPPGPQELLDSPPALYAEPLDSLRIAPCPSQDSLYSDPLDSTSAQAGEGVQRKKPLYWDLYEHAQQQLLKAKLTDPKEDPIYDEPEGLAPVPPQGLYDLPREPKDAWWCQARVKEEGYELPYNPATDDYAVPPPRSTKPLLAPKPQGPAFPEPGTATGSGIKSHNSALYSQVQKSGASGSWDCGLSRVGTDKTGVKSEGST
Experiment: as above
Protocol: as §1

Binder	phage ELISA signal ratio
WVWHDMHLSAPFQHQE	3.72
EWFMDASGYWNNLQVS	7.98
YDQTGWAWVHEMQDMV	8.33
DWEAWHHNVDFAWGWV	9.3
DWPNYPANSWKYVTWA	10.2
WSEVWWTDLEGAMFWV	16.2
DTKWNIVHWDWDTWVH	16.4
EPWVDWSESMWAWVNT	17.6
QWMGLSVEQFAMNPWY	17.7
VWDLDTSADYLWVWMG	19.3
MPWPMWEQYQQHMQWV	19.7
DEWMLNETWIDYQELH	20
DLQWKWVYWHDLDDGE	22.6
DWVWSDVGGHVPQVWD	25
WVTWDNSSLKWIDETY	28
PGEMQESNWLWKFVDW	29.1
DNHWIWKEVNPMFMKD	30.4
VDDGDWVWVHVSQQFM	31.2
ADQWVWHYIMEMEQVR	33
QMVWHYPWEATDTHGW	33.5
WNEWNEKEMLWESVEG	37.8

Biological target: T4, DOK2 146-252 IRS (domain begin residue: 146, domain end residue: 252), O60496
T4 chain: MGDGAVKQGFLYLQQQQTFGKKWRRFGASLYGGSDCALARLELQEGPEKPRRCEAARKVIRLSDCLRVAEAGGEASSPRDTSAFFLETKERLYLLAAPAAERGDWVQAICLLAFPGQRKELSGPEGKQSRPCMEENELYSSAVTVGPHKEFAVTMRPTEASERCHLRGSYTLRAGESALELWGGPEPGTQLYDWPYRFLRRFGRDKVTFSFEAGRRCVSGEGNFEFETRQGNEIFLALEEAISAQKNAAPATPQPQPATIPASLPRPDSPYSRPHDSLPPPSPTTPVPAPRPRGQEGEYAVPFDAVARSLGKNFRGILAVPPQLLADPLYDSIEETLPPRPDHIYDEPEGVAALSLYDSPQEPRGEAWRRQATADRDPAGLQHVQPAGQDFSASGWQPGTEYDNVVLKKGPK
Experiment: as above
Protocol: as §1

Binder	phage ELISA signal ratio
TMAWEWIGNDVYVSHD	7.8
DEWTWHFVEQPWHMAG	7.99
DLMVWYDNPYYHSEMI	9.37

Reference: the supplement of paper PMC7724964
